Compounds without any hit were thinned out: in the full panel of roughly 83,000, 20% have a hit.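 How to read the values: 0–100, growth inhibition (40 = 60% inhibited); 0, no net growth; -100 to 0, cell death (-40 = 40% of starting cells died; -100 = all dead).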 Values without a mark were called inactive. Activity calls are given as the source filed them. Rule for the calls: active = growth percent below 10; inactive = the rest.

Among the test systems are SK-MEL-2 melanoma; EKVX NSCLC; SN12C renal; UO-31 renal; TK-10 renal; ACHN renal; CAKI-1 renal; A498 renal; MOLT-4 leukemia; RPMI-8226 leukemia; OVCAR-8 ovarian; OVCAR-5 ovarian; OVCAR-4 ovarian; SK-OV-3 ovarian; IGROV1 ovarian; OVCAR-3 ovarian; HS 578T breast; NCI/ADR-RES ovarian; SR leukemia.
What all share (assay): NCI-60 one-dose screen, 48 h (100 = growth as untreated, 0 = no growth, -100 = all killed)
Common to all, as to details: 10 µM unless noted

For `COc1ccc(-c2csc(C3=C(O)CN(CCCN4CCCC4=O)C3=N)n2)cc1OC`, the growth was 99.2% with SK-MEL-2 melanoma; 97.5% in the experiment on EKVX NSCLC; 105% with SN12C renal; 83.8% in the experiment on UO-31 renal; 127% in the experiment on TK-10 renal; 103% in the experiment on ACHN renal. Besides, the growth in the experiment with CAKI-1 renal was 103%; with A498 renal, 100%; in the experiment on MOLT-4 leukemia, 81%; with RPMI-8226 leukemia, 85.5%; with OVCAR-8 ovarian it was 94.6%; in the experiment with OVCAR-5 ovarian it was 94.2%. The growth was 116% in the experiment with OVCAR-4 ovarian; 109% in the experiment on SK-OV-3 ovarian; 63.9% in the experiment with IGROV1 ovarian; 99.4% with OVCAR-3 ovarian; 92.9% in the experiment on HS 578T breast; 100% with NCI/ADR-RES ovarian.
Turning to `O=c1c2c3c(sc2nc(N/N=C/c2ccc(Br)cc2)n1Cc1ccccc1)CCCC3`, the growth was 102% with SK-MEL-2 melanoma; 74.1% in the experiment on EKVX NSCLC; 78.3% with SN12C renal; 62.3% in the experiment with UO-31 renal; 85.5% with TK-10 renal; 87.1% in the experiment with ACHN renal. Also, the growth was 62% in the experiment on CAKI-1 renal; 78.4% with A498 renal; 40.8% in the experiment with MOLT-4 leukemia; 52% with RPMI-8226 leukemia; 45.9% in the experiment on OVCAR-8 ovarian; 84.2% with OVCAR-4 ovarian. Further, the growth in the experiment on SK-OV-3 ovarian is 81.7%; in the experiment with OVCAR-3 ovarian, 76.8%; with HS 578T breast, 64.8%; with NCI/ADR-RES ovarian, 80%.
Regarding `Cc1ccc2nc(NC(=O)CSc3nc(Nc4ccc([N+](=O)[O-])cc4)c(C#N)c(-c4ccccc4)n3)sc2c1`, the growth in the experiment on SK-MEL-2 melanoma was 104%; with EKVX NSCLC, 91.1%; in the experiment with SN12C renal, 97.9%; in the experiment with UO-31 renal it was 78.8%; with TK-10 renal, 101%; with ACHN renal, 90.7%. The growth in the experiment on CAKI-1 renal was 87.9%; in the experiment on A498 renal, 116%; in the experiment on MOLT-4 leukemia it was 97.8%; with RPMI-8226 leukemia it was 80%; in the experiment on OVCAR-8 ovarian it was 91.5%; with OVCAR-5 ovarian, 87.5%. Moreover, the growth in the experiment on OVCAR-4 ovarian is 88.4%; in the experiment on SK-OV-3 ovarian it was 98.3%; in the experiment with IGROV1 ovarian, 76.1%; in the experiment with OVCAR-3 ovarian it was 102%; with HS 578T breast it was 85%; in the experiment with NCI/ADR-RES ovarian, 95%.
Regarding `COc1ccc(Cl)cc1NC(=O)C(Br)C(Br)C(=O)O` (configuration not stated), the growth in the experiment with SK-MEL-2 melanoma is -24.7% (active); in the experiment on EKVX NSCLC, 90.9%; in the experiment with SN12C renal, 59.3%; in the experiment on UO-31 renal, 71.2%; with TK-10 renal, 111%; with ACHN renal, 78.7%. Also, the growth with CAKI-1 renal was 96.3%; in the experiment with A498 renal, 86.6%; in the experiment on MOLT-4 leukemia it was 16.9%; in the experiment on RPMI-8226 leukemia, 11.7%; in the experiment with OVCAR-8 ovarian, 45.3%; in the experiment with OVCAR-5 ovarian it was 122%. Also, the growth in the experiment on OVCAR-4 ovarian is 30.5%; with SK-OV-3 ovarian, 101%; in the experiment on IGROV1 ovarian it was -14.4% (active); with OVCAR-3 ovarian, 9.69% (active); in the experiment on HS 578T breast, 86.3%; in the experiment on NCI/ADR-RES ovarian, -13.8% (active).
As for `Clc1cccc(Cl)c1/C=C/c1cc(/C=C/c2c(Cl)cccc2Cl)[nH]n1`, the growth is 32.4% in the experiment on SK-MEL-2 melanoma; 42% in the experiment with EKVX NSCLC; 40.4% in the experiment on SN12C renal; 51% in the experiment with UO-31 renal; 52.2% with TK-10 renal; 48.9% with ACHN renal. Further, the growth is 30.1% with CAKI-1 renal; 19% in the experiment on A498 renal; 24.7% with SR leukemia; 21.8% in the experiment with RPMI-8226 leukemia; 31.1% in the experiment with OVCAR-8 ovarian; 33.4% in the experiment with OVCAR-5 ovarian. Besides, the growth is 54.6% in the experiment on OVCAR-4 ovarian; 44.4% with SK-OV-3 ovarian; 48% in the experiment with IGROV1 ovarian; -16.5% (active) in the experiment with OVCAR-3 ovarian; 45.5% with HS 578T breast; 4.02% (active) in the experiment with NCI/ADR-RES ovarian.
On to `CC(C)(C)c1ccc(/C=C/C(=O)Nc2ccc(O)cc2)cc1`, for which the growth is 94.6% in the experiment on SK-MEL-2 melanoma; 89.2% in the experiment with EKVX NSCLC; 61.8% in the experiment with SN12C renal; 31.6% in the experiment on UO-31 renal; 103% with TK-10 renal; 60.6% in the experiment with ACHN renal. In addition, the growth in the experiment on CAKI-1 renal was 61.7%; with A498 renal, 103%; with MOLT-4 leukemia, 29.4%; with RPMI-8226 leukemia it was 59.8%; with OVCAR-8 ovarian it was 45.7%; in the experiment with OVCAR-5 ovarian it was 89.8%. Moreover, the growth in the experiment on OVCAR-4 ovarian was 73.8%; with SK-OV-3 ovarian, 96.8%; in the experiment on IGROV1 ovarian, 62.2%; with OVCAR-3 ovarian, 60.4%; in the experiment on HS 578T breast, 80.4%; in the experiment on NCI/ADR-RES ovarian it was 59.9%.
As to `CC1(C)OC2C(CO[Si](C)(C)C(C)(C)C)OC(n3c(I)c(C#C[Si](C)(C)C)c(=O)[nH]c3=O)C2O1` (configuration not stated), the growth in the experiment with SK-MEL-2 melanoma is 82.1%; in the experiment on EKVX NSCLC, 109%; in the experiment with SN12C renal, 85.7%; in the experiment on UO-31 renal, 86.6%; in the experiment with TK-10 renal, 109%; in the experiment on ACHN renal, 107%. Besides, the growth is -8.73% (active) in the experiment with CAKI-1 renal; 102% in the experiment with A498 renal; 13.4% in the experiment on MOLT-4 leukemia; -12.2% (active) with RPMI-8226 leukemia; 88.6% in the experiment with OVCAR-8 ovarian; 92.6% in the experiment on OVCAR-5 ovarian. The growth in the experiment on OVCAR-4 ovarian was -68.4% (active); with SK-OV-3 ovarian, 111%; in the experiment with IGROV1 ovarian, 96.7%; in the experiment with OVCAR-3 ovarian, -41.1% (active); in the experiment with HS 578T breast it was 3.19% (active); with NCI/ADR-RES ovarian, 82.7%.
As for `N/C(=N\c1nc2ccccc2s1)NC(=O)Nc1cccc(Cl)c1`, the growth in the experiment on SK-MEL-2 melanoma was 28.9%; in the experiment on EKVX NSCLC, 49.7%; in the experiment with SN12C renal, 40.9%; in the experiment on UO-31 renal it was 46.8%; in the experiment on TK-10 renal it was 69.2%; in the experiment on ACHN renal, 44.7%. The growth is 23.9% in the experiment with CAKI-1 renal; 10.7% in the experiment on A498 renal; 31.1% in the experiment with MOLT-4 leukemia; 41.6% with RPMI-8226 leukemia; 47.7% in the experiment on OVCAR-8 ovarian; 67.5% with OVCAR-5 ovarian. In addition, the growth was 62.3% in the experiment on OVCAR-4 ovarian; 41.9% in the experiment on SK-OV-3 ovarian; 35.5% in the experiment on IGROV1 ovarian; 15.8% in the experiment on OVCAR-3 ovarian; 17.5% with HS 578T breast; 11.8% in the experiment on NCI/ADR-RES ovarian.

Source of the values: PubChem BioAssay (NCI).
